# Inconclusive results are not listed. Where a call stands in place of a potency, no number is given. Active and inactive are the calls of the source. Unless noted, calls come from the whole dose curve; as a rule, active = well fitted curve in the direction sought with a large enough effect in the repeat runs; inconclusive = weak or mixed curves; inactive = no such curve, though single readings can be large; an effect the other way counts as inactive or inconclusive.
# Assays:
# [1] = qHTS assay to identify aromatase inhibitors - cell viability counter screen (AID 743084);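 note: cells stimulated with testosterone during compound exposure; nearly all actives have a fitted effect of over 55% in size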; note: potency is the fitted concentration of half-maximal effect
# [2] = target: Aryl hydrocarbon receptor (Homo sapiens) (UniProt P35869); test: qHTS assay to identify small molecule that activate the aryl hydrocarbon receptor (AhR) signaling pathway (AID 743085); note: nearly all actives have a fitted effect of over 15% in size; note: potency is the fitted concentration of half-maximal effect;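 for activation: HG2L7.5c1 human HepG2 liver cells with stably integrated DRE-driven firefly reporter; series mostly up to about 70 µM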
# Procedure, shortened: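 24 h compound exposure, 37C, HepG2-derived HG2L7.5c1 cells with DRE-responsive luciferase. Readouts: fluorescence viability, then luminescence at room temperature after 30 min.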
# [3] = qHTS assay to identify small molecule that activate the aryl hydrocarbon receptor (AhR) signaling pathway - cell viability counter screen (AID 743086);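 note: HepG2 liver cells carrying the AhR DRE luciferase reporter; series mostly up to about 70 µM; nearly all actives have a fitted effect of over 45% in size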
# Procedure, shortened: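 Cytotoxicity counter screen: CellTiter-Fluor signal (30 min, 37 C) in 4000 HepG2 cells/well carrying the DRE-luciferase reporter, following 24 h compound exposure at 37 C.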
# [4] = qHTS assay to identify small molecule antagonists of the peroxisome proliferator-activated receptor gamma (PPARg) signaling pathway - cell viability counter screen (AID 743194); note: nearly all actives have a fitted effect of over 55% in size; note: potency is the fitted concentration of half-maximal effect
# Procedure, shortened: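 Viability was measured as CellTiter-Glo luminescence in GeneBLAzer PPARg UAS-bla HEK293H cells. These cells had been exposed 17 h at 37 C to compounds together with rosiglitazone at 50 nM final, with the beta-lactamase readout taken in the same wells.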
# [5] = qHTS assay for small molecule agonists of the antioxidant response element (ARE) signaling pathway - cell viability counter screen (AID 743203; calls by dose curve; note: nearly all actives have a fitted effect of over 55% in size)
# Procedure, shortened: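 Compounds in DMSO were pinned onto ARE-bla HepG2 cells plated 5 hrs earlier at 2,000 cells/well. Sixteen hours later at 37C/5% CO2, CellTiter-Glo was added and luminescence measured after 30 min at room temperature.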
# [6] = qHTS assay for small molecule activators of the heat shock response signaling pathway - cell viability counter screen (AID 743209); note: nearly all actives have a fitted effect of over 50% in size
# Procedure, shortened: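 Counter screen for cytotoxicity in HeLa HSE-bla reporter cells. Treatment was 5 h at 37 C; viability was detected by luminescent ATP assay (CellTiter-Glo) in the same wells as the beta-lactamase read.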
# [7] = qHTS assay for small molecule activators of the heat shock response signaling pathway (AID 743210; active = well fitted activation curve with a large enough effect in the signal ratio in the repeat runs, with a control signal flat, not every such curve was filed as active; the % refers to the signal ratio;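 note: HeLa cells with beta-lactamase reporter driven by heat shock elements; series mostly up to about 63 µM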)
# Procedure, shortened: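 HeLa HSE-bla cells, overnight plating; cpd in DMSO 5 h, 37 C; LiveBLAzer B/G FRET substrate 2.5 h RT; fluorescence intensity read.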
# [8] = qHTS assay to identify small molecule agonists of the peroxisome proliferator-activated receptor delta (PPARd) signaling pathway - cell viability counter screen (AID 743211); note: nearly all actives have a fitted effect of over 55% in size
# Procedure, shortened: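 Luminescent ATP viability assay (CellTiter-Glo, 30 min RT) in UAS-bla HEK293H cells carrying the PPAR delta reporter construct, 3000 cells/well, after a 17 h compound treatment at 37 C.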
# [9] = qHTS assay to identify small molecule antagonists of the peroxisome proliferator-activated receptor delta (PPARd) signaling pathway - cell viability counter screen (AID 743213); note: nearly all actives have a fitted effect of over 50% in size
# Procedure, shortened: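 HEK293H PPARd UAS-bla cells, 5 h pre-incubation, compound + L165041 300 nM final, 17 h 37 C; B/G FRET substrate 2 h RT; then CellTiter-Glo 30 min RT, luminescence.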
# [10] = target: Peroxisome proliferator-activated receptor delta (Homo sapiens) (UniProt Q03181); test: qHTS assay to identify small molecule antagonists of the peroxisome proliferator-activated receptor delta (PPARd) signaling pathway (AID 743215; active = well fitted inhibition curve with a large enough effect in the signal ratio in the repeat runs, not every such curve was filed as active; the % refers to the signal ratio;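 note: cells stimulated with agonist L165041 at 300 nM final during compound exposure; series mostly up to about 62 µM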)
# Procedure, shortened: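 With L165041 present at 300 nM final, compounds were incubated 17 h at 37 C on PPARd UAS-bla HEK293H cells. A FRET-based beta-lactamase substrate was then applied for 2 h at room temperature and fluorescence intensity recorded.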
# [11] = qHTS assay to identify small molecule agonists of the farnesoid-X-receptor (FXR) signaling pathway - cell viability counter screen (AID 743218); note: nearly all actives have a fitted effect of over 45% in size
# Procedure, shortened: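 After 16 h at 37 C with test compounds, FXR-bla HEK 293T cells were given LiveBLAzer B/G substrate for 2 h at RT and then CellTiter-Glo; luminescence was taken after 30 min.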
# [12] = qHTS assay to identify small molecule antagonists of the farnesoid-X-receptor (FXR) signaling pathway - cell viability counter screen (AID 743221; active = well fitted cell-killing curve with a large enough effect in the repeat runs, not every such curve was filed as active; note: nearly all actives have a fitted effect of over 50% in size; note: potency is the fitted concentration of half-maximal effect)
# Procedure, shortened: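 In GeneBLAzer FXR-UAS-bla HEK 293T cells stimulated with 50 uM chenodeoxycholic acid (final), compounds acted for 16 h at 37 C. Viability was assessed afterwards by CellTiter-Glo luminescence.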
# [13] = target: Vitamin D3 receptor (Homo sapiens) (UniProt P11473); test: qHTS assay to identify small molecule agonists of the vitamin D receptor (VDR) signaling pathway (AID 743222; calls by dose curve)
# Procedure, shortened: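 VDR-bla cells were seeded, left 4 h, treated with compounds in DMSO for 16 h, incubated 2 h at RT with B/G FRET substrate, and read for fluorescence.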
# [14] = target: Vitamin D3 receptor (Homo sapiens) (UniProt P11473); test: qHTS assay to identify small molecule antagonists of the vitamin D receptor (VDR) signaling pathway (AID 743223; active = well fitted inhibition curve with a large enough effect in the signal ratio in the repeat runs, not every such curve was filed as active; the % refers to the signal ratio)
# Procedure, shortened: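 Agonist 1alpha,25-dihydroxyvitamin D3 (3 nM in well) was added with each compound to VDR-bla cells preincubated 4 h. Cells stood 16 h at 37C, then FRET substrate 2 h at room temperature; fluorescence intensity recorded.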
# [15] = qHTS assay for small molecule agonists of the antioxidant response element (ARE) signaling pathway (AID 743202; active = well fitted activation curve with a large enough effect in the signal ratio in the repeat runs, not every such curve was filed as active; the % refers to the signal ratio; note: potency is the fitted concentration of half-maximal effect)
# Procedure, shortened: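 Quantitative high-throughput format in HepG2 cells bearing an integrated ARE-beta-lactamase reporter. Compound exposure lasted 16 h at 37 C, and fluorescence was read 2 h after adding LiveBLAzer B/G substrate at room temperature.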
# [16] = target: Peroxisome proliferator-activated receptor delta (Homo sapiens) (UniProt Q03181); test: qHTS assay to identify small molecule agonists of the peroxisome proliferator-activated receptor delta (PPARd) signaling pathway (AID 743212; calls by dose curve)
# Procedure, shortened: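 HEK293H PPARd-bla cells; 5 h preincubation 37 C/5% CO2; compound (DMSO) 37 C; LiveBLAzer B/G FRET substrate 2 h RT; fluorescence intensity.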
# [17] = target: Bile acid receptor (Homo sapiens) (UniProt Q96RI1); test: qHTS assay to identify small molecule antagonists of the farnesoid-X-receptor (FXR) signaling pathway (AID 743217; active = well fitted inhibition curve with a large enough effect in the signal ratio in the repeat runs, not every such curve was filed as active; the % refers to the signal ratio)
# Procedure, shortened: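 In this cell-based antagonist screen, inhibition of CDCA-driven (50 uM final) UAS-beta-lactamase expression in HEK 293T cells was measured by FRET fluorescence following 16 h compound exposure at 37 °C.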
# [18] = target: Bile acid receptor (Homo sapiens) (UniProt Q96RI1); test: qHTS assay to identify small molecule agonists of the farnesoid-X-receptor (FXR) signaling pathway (AID 743220; active = well fitted activation curve with a large enough effect in the signal ratio in the repeat runs, not every such curve was filed as active; the % refers to the signal ratio)
# Procedure, shortened: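 Beta-lactamase reporter under UAS control in GeneBLAzer FXR HEK 293T cells (5000/well) measured with LiveBLAzer FRET substrate after 2 h at room temperature. Compound exposure lasted 16 h at 37C.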
# [19] = target: Peroxisome proliferator-activated receptor gamma (Homo sapiens) (UniProt P37231); test: qHTS assay to identify small molecule antagonists of the peroxisome proliferator-activated receptor gamma (PPARg) signaling pathway (AID 743191; calls by dose curve; note: series mostly up to about 63 µM; nearly all actives have a fitted effect of over 30% in size)
# Procedure, shortened: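 Beta-lactamase reporter under UAS control in HEK293H PPARg-bla cells; compound treatment 17 h at 37C. Read-out: fluorescence intensity after 1 h room-temperature incubation with LiveBLAzer B/G FRET substrate.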
# [20] = target: Peroxisome proliferator-activated receptor gamma (Homo sapiens) (UniProt P37231); test: qHTS assay to identify small molecule agonists of the peroxisome proliferator-activated receptor gamma (PPARg) signaling pathway (AID 743094; active = well fitted activation curve with a large enough effect in the signal ratio in the repeat runs, not every such curve was filed as active; the % refers to the signal ratio)
# Procedure, shortened: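 Following 5 h plating at 37C, PPARg-bla HEK293H cells receive compound or DMSO for 17 h; fluorescence intensity is recorded after LiveBLAzer B/G loading for 1 h at room temperature.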
# Chain of Aryl hydrocarbon receptor (Homo sapiens) (P35869 whole entry, looked up): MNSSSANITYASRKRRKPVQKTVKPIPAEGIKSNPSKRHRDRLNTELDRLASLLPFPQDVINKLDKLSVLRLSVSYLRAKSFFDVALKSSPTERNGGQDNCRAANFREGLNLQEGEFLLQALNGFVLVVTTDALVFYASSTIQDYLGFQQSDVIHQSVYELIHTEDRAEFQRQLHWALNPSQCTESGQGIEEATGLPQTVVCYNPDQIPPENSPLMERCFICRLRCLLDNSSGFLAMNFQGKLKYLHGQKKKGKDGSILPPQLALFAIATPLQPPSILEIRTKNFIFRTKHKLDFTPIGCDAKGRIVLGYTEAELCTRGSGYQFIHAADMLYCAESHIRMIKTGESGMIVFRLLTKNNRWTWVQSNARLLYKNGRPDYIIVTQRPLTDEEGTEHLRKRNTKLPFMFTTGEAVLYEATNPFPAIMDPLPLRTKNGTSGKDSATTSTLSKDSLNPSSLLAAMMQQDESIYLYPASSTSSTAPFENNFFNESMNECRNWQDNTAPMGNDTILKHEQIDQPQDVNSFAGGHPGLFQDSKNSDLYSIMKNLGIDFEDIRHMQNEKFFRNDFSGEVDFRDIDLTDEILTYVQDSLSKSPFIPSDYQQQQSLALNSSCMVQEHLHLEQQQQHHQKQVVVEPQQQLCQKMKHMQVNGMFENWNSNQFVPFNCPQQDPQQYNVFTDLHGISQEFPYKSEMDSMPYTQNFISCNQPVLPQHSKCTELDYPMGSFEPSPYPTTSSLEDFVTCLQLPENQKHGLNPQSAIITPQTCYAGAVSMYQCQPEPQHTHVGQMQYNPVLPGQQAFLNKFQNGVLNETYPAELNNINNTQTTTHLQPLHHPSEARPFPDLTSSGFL
# Chain of Peroxisome proliferator-activated receptor gamma (Homo sapiens) (P37231 whole entry, looked up): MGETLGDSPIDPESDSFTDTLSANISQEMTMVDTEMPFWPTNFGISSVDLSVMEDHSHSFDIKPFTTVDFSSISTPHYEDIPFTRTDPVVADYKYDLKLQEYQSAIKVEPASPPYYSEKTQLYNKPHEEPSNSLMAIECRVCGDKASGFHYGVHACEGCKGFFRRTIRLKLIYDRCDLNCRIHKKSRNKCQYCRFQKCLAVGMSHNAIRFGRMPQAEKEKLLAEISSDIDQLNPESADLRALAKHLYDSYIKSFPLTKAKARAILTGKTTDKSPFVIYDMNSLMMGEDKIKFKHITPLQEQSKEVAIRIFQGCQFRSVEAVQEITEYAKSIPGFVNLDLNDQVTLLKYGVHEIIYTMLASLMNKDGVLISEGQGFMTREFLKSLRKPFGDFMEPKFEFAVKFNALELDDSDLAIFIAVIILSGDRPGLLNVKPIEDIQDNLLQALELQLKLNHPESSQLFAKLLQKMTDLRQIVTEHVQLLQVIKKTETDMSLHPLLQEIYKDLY
# Chain of Peroxisome proliferator-activated receptor delta (Homo sapiens) (Q03181 whole entry, looked up): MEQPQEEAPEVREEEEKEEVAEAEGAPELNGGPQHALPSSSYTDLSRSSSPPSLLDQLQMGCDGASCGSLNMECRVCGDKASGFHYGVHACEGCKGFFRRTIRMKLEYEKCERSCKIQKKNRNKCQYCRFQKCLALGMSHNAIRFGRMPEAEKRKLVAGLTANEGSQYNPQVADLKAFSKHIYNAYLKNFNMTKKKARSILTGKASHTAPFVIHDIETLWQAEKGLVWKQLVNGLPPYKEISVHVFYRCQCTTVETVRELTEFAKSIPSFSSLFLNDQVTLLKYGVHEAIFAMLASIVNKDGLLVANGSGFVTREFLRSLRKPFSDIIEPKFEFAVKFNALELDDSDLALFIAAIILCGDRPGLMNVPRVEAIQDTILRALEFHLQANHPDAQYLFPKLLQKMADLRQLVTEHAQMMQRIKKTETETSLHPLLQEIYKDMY
# Chain of Vitamin D3 receptor (Homo sapiens) (P11473 whole entry, looked up): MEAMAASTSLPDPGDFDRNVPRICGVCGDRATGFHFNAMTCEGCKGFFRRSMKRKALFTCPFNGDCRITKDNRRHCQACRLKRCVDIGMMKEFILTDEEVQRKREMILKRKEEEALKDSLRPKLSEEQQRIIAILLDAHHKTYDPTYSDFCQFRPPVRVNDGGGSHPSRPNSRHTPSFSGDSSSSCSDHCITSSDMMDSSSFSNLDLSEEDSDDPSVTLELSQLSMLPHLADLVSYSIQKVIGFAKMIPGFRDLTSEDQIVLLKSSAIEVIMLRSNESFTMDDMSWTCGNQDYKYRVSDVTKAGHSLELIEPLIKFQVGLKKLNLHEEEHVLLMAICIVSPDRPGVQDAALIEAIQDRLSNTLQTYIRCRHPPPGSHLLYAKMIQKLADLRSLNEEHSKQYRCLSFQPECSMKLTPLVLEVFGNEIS
# Chain of Bile acid receptor (Homo sapiens) (Q96RI1 whole entry, looked up): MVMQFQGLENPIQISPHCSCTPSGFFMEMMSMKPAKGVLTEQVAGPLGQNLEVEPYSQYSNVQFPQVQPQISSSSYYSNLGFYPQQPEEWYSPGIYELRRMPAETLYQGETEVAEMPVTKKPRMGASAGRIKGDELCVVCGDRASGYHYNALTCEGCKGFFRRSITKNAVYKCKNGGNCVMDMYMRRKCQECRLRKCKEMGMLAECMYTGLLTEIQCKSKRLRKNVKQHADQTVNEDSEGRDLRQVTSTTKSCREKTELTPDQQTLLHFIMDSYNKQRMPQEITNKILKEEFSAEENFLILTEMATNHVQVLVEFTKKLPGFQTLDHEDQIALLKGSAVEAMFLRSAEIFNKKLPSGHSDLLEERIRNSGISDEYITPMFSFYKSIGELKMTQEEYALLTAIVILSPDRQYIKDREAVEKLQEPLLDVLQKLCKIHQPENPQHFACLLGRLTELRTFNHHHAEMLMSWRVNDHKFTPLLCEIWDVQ
SMILES,Potency [1],Potency [2],Potency [3],Potency [4],Potency [5],Potency [6],outcome [7],Potency [8],Potency [9],outcome [10],Potency [11],Potency [12],outcome [13],Potency [14],Potency [15],outcome [16],outcome [17],outcome [18],Potency [19],Potency [20]
CC(C(=O)O)c1ccc(-c2ccccc2)c(F)c1 (stereo not drawn),inactive,inactive,inactive,inactive,inactive,inactive,inactive,inactive,inactive,inactive,inactive,inactive,inactive,inactive,,,,,,
Cc1cc(O)ccc1N,54.8 µM (active),61.4 µM (active),inactive,inactive,inactive,inactive,,inactive,,inactive,,,,,21.8 µM (active),inactive,,,,
O=C(O)COC(=O)Cc1ccccc1Nc1c(Cl)cccc1Cl,inactive,inactive,inactive,inactive,inactive,inactive,inactive,inactive,inactive,inactive,,inactive,inactive,inactive,inactive,inactive,,,,
N#Cc1c(F)cccc1F,inactive,inactive,inactive,inactive,inactive,inactive,inactive,inactive,inactive,inactive,inactive,inactive,,,inactive,inactive,inactive,inactive,,
CCOc1cc(OCC)c(C(=O)CCC(=O)O)cc1OCC,inactive,inactive,inactive,inactive,inactive,inactive,inactive,inactive,inactive,inactive,inactive,inactive,,,,,,,,
C[C@H](CCC(=O)O)[C@H]1CC[C@H]2[C@@H]3[C@H](O)C[C@@H]4C[C@H](O)CC[C@]4(C)[C@H]3CC[C@]12C,inactive,inactive,inactive,inactive,inactive,inactive,inactive,inactive,,,inactive,inactive,,,,,,,,
O=C1c2cccc(O)c2C(=O)c2c(O)cc(CO)cc21,inactive,inactive,inactive,inactive,inactive,inactive,inactive,inactive,inactive,,inactive,,inactive,inactive,,,,inactive,,
O=C(O)Cc1cc(I)c(Oc2ccc(O)c(I)c2)c(I)c1,inactive,inactive,inactive,24.5 µM (active),,inactive,,inactive,inactive,,,54.9 µM (active),,,15.4 µM (active),,,,,
O=C(O)Cn1c(C(=O)Nc2nc(-c3ccccc3Cl)cs2)cc2ccccc21,inactive,,inactive,inactive,inactive,inactive,,inactive,inactive,,inactive,inactive,,inactive,21.1 µM (active),,inactive,inactive,inactive,
CN1CCC(=C2c3ccccc3CCc3sccc32)CC1,inactive,inactive,,,inactive,inactive,,,,inactive,,,,,,inactive,,inactive,inactive,inactive
CCN(CC)CCNC(C(=O)OCCC(C)C)c1ccccc1 (stereo not drawn),inactive,inactive,,inactive,inactive,,inactive,inactive,inactive,inactive,inactive,inactive,inactive,inactive,inactive,inactive,,,inactive,inactive
